# Assay results: PubChem BioAssay AID463173 (ICCB-Longwood Screening Facility, Harvard Medical School, 2010)
# The campaign covered roughly 52,000 compounds. About 4,300 (8.3%) were called active. No stated cut-off is given here; in the data, active means survival mostly below about 52% (no sharp cut-off); inactive means mostly above about 56%. Only a selection was taken, and actives are over-represented in it overall.
# System: DeltatarO mutant
# Assay: growth inhibition of S. aureus wild type versus tarO mutant, primary screen, teichoic acid synthesis inhibitors, RN4220, OD600 (AID 463173)
# Details: OD600, 18 h, active compounds read low, screened at 18.75 µg/mL (by protocol)
row,SMILES,survival
1,NC(=O)CN1C(=O)C2(SCC(=O)N2c2cccc(F)c2)c2ccccc21 (stereo not given),78% (inactive)
2,Cc1cccc(-c2cc(-c3ccccc3)nc(SCC(=O)Nc3ccccc3)c2C#N)c1,67% (inactive)
3,Cc1ccc2c(c1)N(C(=O)N1CCC(C(=O)NC3CCCCCC3)CC1)CCO2,82% (inactive)
4,CCC(NC(C)=O)c1ccccc1 (stereo not given),71% (inactive)
5,Cc1cccc(-n2cc(-c3ccccc3)c3c(N4CCC(C)CC4)ncnc32)c1,90% (inactive)
6,Cc1ccccc1Nc1c(-c2cccnc2)nc2ccc(Cl)cn12,92% (inactive)
7,COc1ccc(-c2nc(C)c(CCNC(=O)c3ccc(C(F)(F)F)cc3)s2)cc1OC,-2% (active)
8,O=C(NCCCN1CCN(c2ccc(F)cc2)CC1)c1cc2c(s1)-c1ccccc1OC2,55% (active)
9,Cc1ccccc1NC(=O)C(=O)NCC(c1ccc2c(c1)OCO2)N1CCN(c2ccccc2)CC1 (stereo not given),73% (inactive)
10,CCOC(=O)C1CCN(c2nc3c(S(=O)(=O)c4ccccc4)nnn3c3ccc(Cl)cc23)CC1,112% (inactive)
11,COc1ccc(N2CC(NC(=O)c3ccco3)CC2=O)cc1 (stereo not given),58% (inactive)
12,COc1ccc2c(c1)c1c(c(=O)n(Cc3ccccc3)c(=O)n1CC(=O)Nc1c(C)cccc1C)n2C,72% (inactive)
13,CC1(C)Cc2[nH]c(=S)c(C#N)cc2CO1,88% (inactive)
14,CCOc1nc(-c2ccccc2)ccc1-c1noc(-c2ccc(C)cc2)n1,110% (inactive)
15,CCOC(=O)Cn1c(=O)n(-c2ccccc2OC)c2nc(-c3ccccc3)nc(C(N)=O)c21,-1% (active)
16,COc1cccc(C(=O)NC2=NC(c3ccccc3F)CC(=O)N2)c1 (stereo not given),75% (inactive)
17,CCc1ccc(CNC(=O)CN2C(=O)CCn3nc(-c4cn(C)c5ccccc45)cc32)cc1,81% (inactive)
18,Cc1nn(-c2ccc(N3CCCCC3)nn2)c(C)c1CCC(=O)NCc1ccccc1,67% (inactive)
19,O=C(NCCS(=O)(=O)N1CCN(c2ccc(F)cc2)CC1)c1cc(=O)c2ccccc2o1,94% (inactive)
20,CCOC(=O)C1CCCN(S(=O)(=O)c2ccc(OC)cc2)C1 (stereo not given),76% (inactive)
21,CCOC(=O)C1CCC(CN(Cc2ccc(OC)cc2)S(=O)(=O)c2ccc(F)c(C(=O)Nc3cc(Cl)ccc3OC)c2)CC1 (stereo not given),83% (inactive)
22,COc1cccc(CNC(=O)CCCn2ncn3c(cc4occc43)c2=O)c1OC,119% (inactive)
23,COc1ccc(CNC(=O)CSc2n[nH]c(-c3ccc(OC)cc3)n2)cc1,-5% (active)
24,Cn1nc(-c2ccc(N3CCCCC3)c(NC(=O)c3ccc(Cl)cc3)c2)c2ccccc2c1=O,66% (inactive)
25,O=C(c1ccc(CS(=O)c2ccccc2Cl)o1)N1CCN(c2cccc(Cl)c2)CC1 (stereo not given),51% (active)
26,CCc1cccc(C)c1NC(=O)C(CC)n1ncn2c(cc3cc(C)ccc32)c1=O (stereo not given),86% (inactive)
27,COc1ccc(NC(=O)Cn2c(=O)oc3cc(S(=O)(=O)N4CCCCC4C)ccc32)cc1 (stereo not given),47% (active)
28,Cc1nc(SCC(=O)Nc2ccccc2Cl)cc(-c2ccccc2)n1,56% (active)

row,SMILES,survival
1,CCOc1ccccc1CNC(=O)c1ccc2nc(CCc3ccccc3)oc2c1,83% (inactive)
2,Cc1ccc(NC(=O)CCn2nc(C)c3c(C)n(-c4ccccc4)nc3c2=O)cc1Cl,117% (inactive)
3,O=C(NCCc1nc2ccccc2n1Cc1ccccc1F)c1ccc(F)cc1,81% (inactive)
4,CC(=O)c1ccc(NC(=O)COc2ccccc2-c2nc(C(C)C)no2)cc1,55% (active)
5,O=C(NCCc1ccc(Cl)cc1)c1ccco1,98% (inactive)
6,Cc1ccc(S(=O)(=O)Nc2cc3c(C(=O)OCc4ccccc4)c(C)oc3c3ccccc23)c(C)c1,56% (inactive)
7,CCn1cc2nc(SCC(=O)Nc3ccc(C)cc3)n(Cc3ccc(C)cc3)c(=O)c2n1,69% (inactive)
8,O=C(/C=C\c1ccc2c(c1)OCO2)NC1CC(=O)N(c2cccc(F)c2)C1 (stereo not given),67% (inactive)
9,CCC(Oc1ccccc1)C(=O)Nc1ccc(OCc2cc(=O)n3ccc(C)cc3n2)cc1 (stereo not given),91% (inactive)
10,CCOc1ccc(CC(=O)Nc2c(C(=O)c3ccc(Cl)cc3)oc3ccccc23)cc1OCC,48% (inactive)
11,CCOC(=O)c1c(S(=O)(=O)N2CCCC(C(=O)N(C)Cc3ccccc3)C2)c(C)n(C)c1C (stereo not given),92% (inactive)
12,CC(=O)N1CCc2cc(CNC(=O)Nc3ccc(Br)c(C)c3)ccc21,87% (inactive)
13,COc1cccc(CNC(=O)c2[nH]c3cc(C)ccc3c2Sc2ccccc2)c1,83% (inactive)
14,CN(C)C(=O)c1ccc(S(=O)(=O)NCc2ccccc2Cl)s1,94% (inactive)
15,COc1ccc(C2=NC3(CCCCCC3)N(CC(=O)Nc3cccc(Cl)c3)C2=O)cc1,68% (inactive)
16,CCS(=O)(=O)CCSc1nc(-c2ccc(Br)cc2)cc(-c2ccccc2)c1C#N,85% (inactive)
17,N#C/C(=C\Nc1ccccc1O)c1nc2ccccc2o1,1% (active)
18,CCc1ccc(-n2nc3cc(C)c(NC(=O)c4cc(Cl)ccc4OC)cc3n2)cc1,86% (inactive)
19,Cc1ccc(-n2ncc3c(NCCCc4ccccc4)ncnc32)cc1,89% (inactive)
20,CCOCCc1nn2c(=O)cc(COC(=O)C(CC)c3ccccc3)nc2s1 (stereo not given),55% (inactive)
21,Cc1ccccc1NC(=O)Cn1cc(S(=O)(=O)N2CCCC2)c(S(=O)(=O)N2CCCC2)c1,90% (inactive)
22,Cc1ccc(CSc2nc3cc(C(=O)NC4CCCC4)ccc3c(=O)n2Cc2ccccc2)cc1,57% (inactive)
23,CCCC(O)c1nc2ccccc2n1CCCOc1ccc(Cl)cc1 (stereo not given),65% (inactive)
24,CCOC(=O)c1ccc(-n2c(CCC(=O)O)ccc2-c2ccccc2)cc1O,43% (active)
25,CCCCc1ccc(NC(=O)c2ccc3c(c2)CCN3S(=O)(=O)c2ccccc2)cc1,53% (inactive)
26,Cc1ccccc1NC(=O)Cn1c(=O)n(Cc2ccc3c(c2)OCO3)c(=O)c2ccccc21,97% (inactive)
27,O=C(Nc1ccc(OC(F)(F)F)cc1)c1noc2c1CCCC2,65% (inactive)
